According to PubChem BioAssay (NCATS):
Records with an inconclusive call do not appear. Activity calls are given as the source filed them. Calls come from the whole dose curve; as a rule, active = well fitted inhibition curve with a large enough effect; inconclusive = small, poorly fitted or top-dose-only effect; inactive = flat fitted curve, though single readings scatter.

tested on: W2; experiment: qHTS profiling for inhibitors of Plasmodium falciparum proliferation (AID 504749); note: nearly all actives have a fitted effect of over 60% in size;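 for activity, negative = inhibition: 0% = DMSO vehicle and full inhibition = artemisinin control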; conditions: P. falciparum in erythrocytes, SYBR Green DNA, 72 h; series mostly up to 28.7 µM; activity, negative = inhibition: at the top concentration
Procedure, shortened: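 SYBR Green fluorescence of parasite DNA, read after lysis and overnight dark incubation, measured growth over 72 h in erythrocyte culture at 0.3% parasitemia and 2.5% hematocrit. Data normalised to DMSO and 0.29 uM artemisinin, with plate-drift correction.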
Potency is the fitted concentration of half-maximal effect.

| Compound | activity, negative = inhibition | Potency |
| --- | --- | --- |
| Cn1nnc2c(C(N)=O)ncn2c1=O | -3.41% (inactive) |  |
| N[C@@H](C(=O)N[C@@H]1C(=O)N2C(C(=O)O)=C(Cl)CS[C@H]12)c1ccccc1 | 5.27% (inactive) |  |
| O=P(O)(O)C(O)(Cc1cccnc1)P(=O)(O)O | 15.5% (inactive) |  |
| NCCCC(O)(P(=O)(O)O)P(=O)(O)O | 1.98% (inactive) |  |
| CC(C)(C#N)c1cc(Cn2cncn2)cc(C(C)(C)C#N)c1 | 2.73% (inactive) |  |
| Cc1ccnc2c1NC(=O)c1cccnc1N2C1CC1 | -1.91% (inactive) |  |
| O=C(O)c1cc(=O)[nH]c(=O)[nH]1 | 15.5% (inactive) |  |
| Cc1ncc([N+](=O)[O-])n1CCO | 2.7% (inactive) |  |
| CCN(C)C(=O)Oc1cccc([C@H](C)N(C)C)c1 | -20.4% (inactive) |  |
| COc1cc(NCc2ccc3nc(N)nc(N)c3c2C)cc(OC)c1OC |  | 301 nM (active) |
| COc1cc([C@@H]2c3cc4c(cc3[C@H](O)[C@H]3COC(=O)[C@H]23)OCO4)cc(OC)c1OC |  | 1690 nM (active) |
| C1CCC(C(CC2CCCCN2)C2CCCCC2)CC1 (stereo not drawn) |  | 1690 nM (active) |
| COc1ccc2cc3[n+](cc2c1OC)CCc1cc2c(cc1-3)OCO2 |  | 601 nM (active) |
| CCOCC(O)COc1ccc(NC(=O)CC[S+](C)C)cc1 (stereo not drawn) | -9.33% (inactive) |  |
| COC(=O)Nc1nc2ccc(Sc3ccccc3)cc2[nH]1 | -5.67% [at 12.8 µM] (inactive) |  |
| CC(C)Cn1cnc2c(N)nc3ccccc3c21 | -15.6% (inactive) |  |
| O=S(=O)(O)CCS | -7.57% (inactive) |  |
| CN(C)c1ccc(C(=C2C=CC(=[N+](C)C)C=C2)c2ccc(N(C)C)cc2)cc1 |  | 120 nM (active) |
| CN1CCN(c2c(F)cc3c(=O)c(C(=O)O)cn(CCF)c3c2F)CC1 | 5.49% (inactive) |  |
| NC(=O)N1c2ccccc2CC(=O)c2ccccc21 | 1.46% (inactive) |  |
| Nc1nc(N)nc(-c2cc(Cl)ccc2Cl)n1 | 6.68% (inactive) |  |
| CCCN[C@H]1CCc2nc(N)sc2C1 | -5.02% (inactive) |  |
| CN(CCOc1ccc(CC2SC(=O)NC2=O)cc1)c1ccccn1 (stereo not drawn) | 8.55% (inactive) |  |
| CCCc1cc(C(N)=S)ccn1 | 11.3% (inactive) |  |
| C[C@]12C=CC(=O)C=C1CC[C@@H]1[C@@H]2C(=O)C[C@@]2(C)[C@H]1CC[C@]2(O)C(=O)CO | 5.11% (inactive) |  |
| Nc1[nH]c(=O)ncc1F | 15.5% [at 12.8 µM] (inactive) |  |
| CC(C)(Sc1cc(C(C)(C)C)c(O)c(C(C)(C)C)c1)Sc1cc(C(C)(C)C)c(O)c(C(C)(C)C)c1 |  | 4050 nM (active) |
| N=C(N)c1ccc(OCCCCCOc2ccc(C(=N)N)cc2)cc1 |  | 478 nM (active) |
